Assay outcomes from PubChem.
Pf growth 96h: inhibits malaria parasite growth, 96 h | P. falciparum luciferase reporter growth, 96 h | Potency, µM (doses to about 28.7 µM), most hits filed as inhibitors | 320,000 tested, 6.9% active | AID 504834
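P. falciparum expressing integrated firefly luciferase, in erythrocytes at 2% hematocrit, 0.05% parasitemia, incubated with compounds 96 h at 37 C, 5% CO2. Growth inhibition read as loss of luminescence; two-generation exposure targets delayed-death apicoplast inhibitors.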
Cycloheximide cs: affects cycloheximide protein synthesis inhibition readout, counter-screen; cell reporter, cycloheximide protein synthesis inhibition counterscreen; max response, %; 300,000 tested, 12% active; in the data active = max response mostly above about 13%, no sharp cut-off; inactive = mostly below about 14%; also: read at 38.3 µM for the half of the compounds with a filed dose
HCV inh: blocks hepatitis C virus | Huh7.5.1 HCVcc-Cre infection, luciferase reporter, 44 h | Potency, µM (highest dose often 41.8 µM), most hits filed as inhibitors | 340,000 tested, 3.4% active | AID 651820
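Whole-lifecycle infectious HCVcc-Cre system; cells 1,000/well, compound then virus (~0.5 moi) added 4 h after plating, 44 h culture. Luciferase read 15 sec following 15 min substrate incubation, room temp.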
Pf growth 48h: inhibits P. falciparum growth in the first generation, 48 h | Potency, µM (series often up to 28.7 µM), actives largely listed as inhibitors | P. falciparum luciferase growth in erythrocytes, 48 h | 310,000 tested, 5.9% active | AID 504832
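Firefly luciferase activity from engineered P. falciparum reports growth; inhibitors lower the luminescent signal. Cultures contained 2% hematocrit erythrocytes at 0.1% final parasitemia.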
HCMV inh: inhibitors of human cytomegalovirus | HFF cells, HCMV-luciferase reporter, 72 h; stronger effect = lower value | activity change, negative = inhibition, % at 57.5 µM | 410,000 tested, 4.5% active; in the data active = activity change below about -60%; inconclusive = no clear call, values can overlap the other calls; inactive = above about -39%
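Human foreskin fibroblasts infected with luciferase-reporter HCMV at MOI 1 PFU/cell, compounds at two doses. Luciferase measured 72 h post infection; normalized to buffer-only basal and Salinomycin (10uM) controls.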
Shiga inhibitor: inhibitors of Shiga toxin in Vero cells; Vero cells, Shiga toxin protein synthesis inhibition reporter; inhibition, % at 38.7 µM; 290,000 tested, 9.2% active; in the data active = inhibition mostly above about 28%, no sharp cut-off; inactive = mostly below about 43%
HCV confirm: confirmation of hepatitis C virus inhibitors; shares compounds with HCV inh; HCVcc-Cre infectious virus cell assay, luciferase, inhibition; Potency, µM (titrated, usually from 41.8 µM), actives largely listed as inhibitors; 640 tested, 78% active; AID 720575; also: nearly all actives have a fitted effect of over 80% in size
HCV cytotox: host cell cytotoxicity counter-screen for HCV inhibitors; Potency, µM (highest dose often 41.8 µM), hits mostly inhibitors; HCV host cell line cytotoxicity counterscreen; shares compounds with HCV inh; 640 tested, 22% active;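 also: 44 h compound exposure; nearly all actives have a fitted effect of over 55% in size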
Numbers stand for hits. The list is not random: actives were taken first. Their share in the collection is about 21%. Unless noted, calls follow the shape of the dose curve; as a rule, active = well fitted curve in the direction sought with a large enough effect; inconclusive = small, poorly fitted or top-dose-only effect, or another doubt; inactive = no such curve, though single readings can be large; an effect the other way counts as inactive or inconclusive.

How did Cc1ccc(N(C(=O)CCl)C(C(=O)NC2CCCCC2)c2cccnc2)cc1C (stereo not given) do in these assays?
Pf growth 96h: inconclusive; Cycloheximide cs: inactive; HCV inh: 0.89µM; Pf growth 48h: inconclusive; HCMV inh: -99; Shiga inhibitor: inactive; HCV confirm: 0.5µM; HCV cytotox: 0.4µM

What do the screens show for `CCOc1ccccc1-c1noc(CSc2nnc(-c3ccccc3)n2-c2ccc(OC)cc2)n1`?
HCMV inh: inactive

Results for Cc1ccccc1-c1nc(CN2CCC(C(=O)NCCCN3CC(C)CC(C)C3)CC2)c(C)o1 (stereo not given) ?
Pf growth 96h: inactive; Cycloheximide cs: inactive; HCV inh: 1.3µM; Pf growth 48h: inconclusive; HCMV inh: inactive; Shiga inhibitor: inactive; HCV confirm: 1.4µM; HCV cytotox: inconclusive

What do the screens show for `O=C(CCC(=O)NC1CCCCC1)Nc1cccnc1`?
Pf growth 96h: inactive; Cycloheximide cs: inactive; HCV inh: inactive; Pf growth 48h: inactive; HCMV inh: inactive; Shiga inhibitor: inactive

How did C=C(CN(C)C)C(=O)c1cc(C)ccc1C do in these assays?
HCV inh: inconclusive; HCMV inh: -99; HCV confirm: 8.9µM; HCV cytotox: 7.9µM

What do the screens show for `O=c1c(-c2nnc(SCc3ccc(Cl)cc3)o2)cccn1Cc1ccccc1`?
Pf growth 96h: 13µM; Cycloheximide cs: inactive; HCV inh: 3.5µM; Pf growth 48h: inconclusive; HCMV inh: inconclusive; Shiga inhibitor: inactive; HCV confirm: 13µM; HCV cytotox: inconclusive

How did COc1ccc(NC(=O)C2=C(C)Nc3nc(SCc4ccccc4C)nn3C2c2cc(OC)c(O)c(OC)c2)cc1 (stereo not given) do in these assays?
HCMV inh: inactive

How did CCn1c(Cl)c(C=O)s/c1=N\S(=O)(=O)c1ccccc1 do in these assays?
Pf growth 96h: inconclusive; Cycloheximide cs: inactive; HCV inh: 3.2µM; Pf growth 48h: inconclusive; HCMV inh: inconclusive; Shiga inhibitor: inactive; HCV confirm: 20µM; HCV cytotox: 11µM

What do the screens show for `NC(CCc1ccccc1)c1csc(NC(=O)Nc2ccccc2Oc2ccccc2)n1` (stereo not given)?
HCMV inh: inactive

Results for O=C(CCSc1ccc(Cl)cc1)Nc1cccnc1 ?
Pf growth 96h: inactive; Cycloheximide cs: inactive; HCV inh: inactive; Pf growth 48h: inactive; HCMV inh: inactive; Shiga inhibitor: inactive

How did Cc1nn(CC(=O)NCCCN2CCC(N3CCCCC3)CC2)c(=O)c2cc(-c3ccccc3)nn12 do in these assays?
Pf growth 96h: inconclusive; Cycloheximide cs: inactive; HCV inh: 4µM; Pf growth 48h: inconclusive; HCMV inh: inconclusive; Shiga inhibitor: inactive; HCV confirm: 25µM; HCV cytotox: inactive

Results for Cn1c(=O)c2c(nc(SCC(=O)NCc3ccc4c(c3)OCO4)n2Cc2ccc(F)cc2)n(C)c1=O ?
Pf growth 96h: 10µM; Cycloheximide cs: inactive; HCV inh: inconclusive; Pf growth 48h: 13µM; HCMV inh: inactive; Shiga inhibitor: inactive; HCV confirm: 14µM; HCV cytotox: inactive

What do the screens show for `C=CCNc1nc(N)c([N+](=O)[O-])c(Nc2ccccc2OC)n1`?
Pf growth 96h: inconclusive; Cycloheximide cs: inactive; HCV inh: 6.3µM; Pf growth 48h: inconclusive; HCMV inh: inactive; Shiga inhibitor: inactive; HCV confirm: 22µM; HCV cytotox: inactive

How did CS(=O)c1nc(-c2ccc(Br)cc2)cc(-c2ccccc2)c1C#N (stereo not given) do in these assays?
Pf growth 96h: inactive; Cycloheximide cs: inactive; HCV inh: 5µM; Pf growth 48h: inconclusive; HCMV inh: -98; Shiga inhibitor: inactive; HCV confirm: inconclusive; HCV cytotox: inconclusive

Results for O=C(C[C@@H]1C/C=C\C[C@@H](NC(=O)OCC2c3ccccc3-c3ccccc32)C(=O)OCCNC1=O)N[C@@H](CO)Cc1ccccc1 ?
HCV inh: 1.8µM; HCMV inh: inactive; HCV confirm: inconclusive; HCV cytotox: inactive

How did Cc1cc(CSc2ccc(Cl)cc2)ccc1N do in these assays?
HCV inh: 4µM; HCMV inh: inactive; HCV confirm: 6.3µM; HCV cytotox: inactive

Results for CCCC[C@H](O)c1ccccc1 ?
Pf growth 96h: inconclusive; Pf growth 48h: inactive

How did Cc1ccc(CCNC(=O)C2CCN(c3nnc(C)c4c(C)n(-c5ccccc5)nc34)CC2)cc1 do in these assays?
HCMV inh: inactive

Results for Cc1ccc(S(=O)(=O)N2CCc3cc(C(=O)Nc4c(F)cccc4F)ccc32)cc1 ?
HCMV inh: inactive

How did O=C(NN=C1CCCC1)c1ccc([N+](=O)[O-])cc1 do in these assays?
Pf growth 96h: inactive; Cycloheximide cs: inactive; HCV inh: inactive; Pf growth 48h: inactive; HCMV inh: inactive; Shiga inhibitor: inactive

What do the screens show for `CC1(C)SC(=S)N(/N=C/c2cccnc2)C1N(O)C(=O)NC1CCCCC1` (stereo not given)?
Pf growth 96h: inconclusive; Cycloheximide cs: inactive; HCV inh: 7.9µM; Pf growth 48h: inconclusive; HCMV inh: inactive; Shiga inhibitor: inactive; HCV confirm: 11µM; HCV cytotox: inactive

How did COC(=O)c1cc(C(=O)c2ccc(Cl)cc2)n2c(=O)/c(=C\N(C)C)sc12 do in these assays?
Pf growth 96h: inactive; Cycloheximide cs: inactive; HCV inh: 2.8µM; Pf growth 48h: inactive; HCMV inh: inactive; Shiga inhibitor: inactive; HCV confirm: 7.9µM; HCV cytotox: inactive

What do the screens show for `Cc1ccc2nc(NC(=O)CC3Oc4ccccc4NC3=O)sc2c1` (stereo not given)?
Pf growth 96h: inactive; Cycloheximide cs: inactive; HCV inh: inactive; Pf growth 48h: inactive; HCMV inh: inactive; Shiga inhibitor: inactive

Results for CC1C(=O)OC(c2ccc(Br)cc2)C(C)(C)C1=O (stereo not given) ?
Pf growth 96h: inactive; Cycloheximide cs: inactive; HCV inh: inactive; Pf growth 48h: inactive; HCMV inh: inactive; Shiga inhibitor: inactive

Results for Cn1c(=O)c2c(nc(SCC(=O)NCc3ccc4c(c3)OCO4)n2Cc2ccccc2)n(C)c1=O ?
Pf growth 96h: inactive; Cycloheximide cs: inactive; HCV inh: inactive; Pf growth 48h: inactive; HCMV inh: inactive; Shiga inhibitor: inactive; HCV confirm: inconclusive; HCV cytotox: inactive

How did O=C(c1cc(-c2ccccc2)nc2ccccc12)N1CCCC1 do in these assays?
Pf growth 96h: inactive; Cycloheximide cs: inactive; HCV inh: inactive; Pf growth 48h: inactive; HCMV inh: inactive; Shiga inhibitor: inactive
